Reference: PubChem BioAssay (Tox21)
Results filed as inconclusive are left out. A call without a number means that no potency is given here. Values without a mark were called inactive. The source made the active and inactive calls. Calls come from the whole dose curve; as a rule, active = well fitted activation curve with a large enough effect in the signal ratio in the repeat runs (not every such curve was filed as active); inconclusive = weak or mixed curves, or effect the other way; inactive = no such curve, though single readings can be large or run the other way; the % refers to the signal ratio.
Potency is the fitted concentration of half-maximal effect.

What follows are compounds tested against Glucocorticoid receptor (Homo sapiens) (UniProt P04150) (assay: qHTS assay to identify small molecule agonists of the glucocorticoid receptor (GR) signaling pathway (AID 720691)). Settings: GR-bla HeLa, beta-lactamase reporter ratio, 18 h; activation: at 62.4 µM (top of the series) unless noted.
Glucocorticoid receptor (Homo sapiens), sequence (P04150 whole entry, looked up): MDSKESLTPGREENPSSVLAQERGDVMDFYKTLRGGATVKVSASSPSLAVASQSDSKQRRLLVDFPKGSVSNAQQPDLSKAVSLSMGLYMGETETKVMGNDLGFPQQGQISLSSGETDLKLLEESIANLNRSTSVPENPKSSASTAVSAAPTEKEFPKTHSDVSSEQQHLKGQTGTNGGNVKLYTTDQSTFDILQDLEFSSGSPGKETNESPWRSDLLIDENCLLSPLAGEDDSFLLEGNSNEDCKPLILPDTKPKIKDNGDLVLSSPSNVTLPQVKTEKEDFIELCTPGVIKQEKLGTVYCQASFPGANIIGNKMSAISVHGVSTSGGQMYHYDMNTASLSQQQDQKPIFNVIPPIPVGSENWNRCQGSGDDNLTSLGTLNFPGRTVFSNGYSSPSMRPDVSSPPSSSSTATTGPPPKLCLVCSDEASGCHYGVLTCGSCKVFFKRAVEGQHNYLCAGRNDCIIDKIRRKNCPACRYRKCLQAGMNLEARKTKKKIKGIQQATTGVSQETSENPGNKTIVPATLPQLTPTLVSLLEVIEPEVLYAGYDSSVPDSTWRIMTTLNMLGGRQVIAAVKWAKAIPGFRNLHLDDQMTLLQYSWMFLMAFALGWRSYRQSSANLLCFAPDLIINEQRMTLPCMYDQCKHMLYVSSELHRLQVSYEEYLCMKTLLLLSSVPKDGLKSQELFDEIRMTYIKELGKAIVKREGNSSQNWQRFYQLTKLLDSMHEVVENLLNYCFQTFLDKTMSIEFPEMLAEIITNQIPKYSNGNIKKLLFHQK
Excerpt: U.S. Tox21 Program National Center for Advancing Translational Sciences [NCATS] NIH Chemical Genomics Center [NCGC] U.S. Environmental Protection Agency [EPA] National Institutes of Environmental Health Sciences [NIEHS] National Toxicology Program [NTP] U.S. Food and Drug Administration [FDA] Tox21 Assay Overview: The Glucocorticoid receptor (GR) is one of the members of the nuclear receptor family of ligand-dependent transcription factors. GR plays a critical role in carbohydrate, protein and lipid metabolisms and programmed cell death. CellSensor GR-bla HeLa cell line (Invitrogen) contains a beta-lactamase reporter gene under the control of the glucocorticoid response element stably integrated into HeLa cells, a cervical cancer cell line that expresses glucocorticoid receptor. The activation of the reporter gene under culture conditions can be detected by fluorescence intensity. This cell line has been used to screen the Tox21 10K compound library and to identify the compounds that activate the GR signaling.
Tox21 Assay Protocol Summary: The GR-bla HeLa cells were dispensed at 1500 cells/6 ul/well in 1536-well black wall/clear bottom plates using a Multidrop Combi (ThermoFisher Scientific, Waltham, MA) dispenser. After the assay plates were incubated at a 37 C/5% CO2 incubator for 4 hours, 23 nL of compounds dissolved in DMSO, positive controls or DMSO only was transferred to the assay plate by a pintool station (Kalypsys, San Diego, CA). The plates were incubated at 37 C for 18 hours. After 1 uL of LiveBLAzerTM B/G FRET substrate was added using a Flying Reagent Dispenser (Aurora Discovery, San Diego, CA), the plates were incubated at room temperature for 2 hours, and fluorescence intensity was measured by an Envision plate reader (PerkinElmer, Shelton, CT).
`O=C(Nc1ccc(S(=O)(=O)N2CCOCC2)cc1)c1cc(Cl)ccc1NS(=O)(=O)c1ccc(Cl)s1` was tested, and the Potency was “inactive”. In the case of `O=S(c1cc(Cl)cc(Cl)c1O)c1cc(Cl)cc(Cl)c1O`, the Potency is reported as “inactive”. `O=C(Nc1ccccc1)c1ccccc1O` was tested, and the Potency was “inactive”. For `COc1cc(Cl)c(OC)cc1N`, the Potency was “inactive”. `COC(=O)c1ccc(I)cc1S(=O)(=O)NC(=O)Nc1nc(C)nc(OC)n1` was tested, and the Potency was “inactive”. In the case of `OCc1cc(C(O)CNCCCCCCOCCCCc2ccccc2)ccc1O` (stereo not given), the Potency is reported as “inactive”. For `C/C(=C(\CCOP(=O)(O)O)SC(=O)c1ccccc1)N(C=O)Cc1cnc(C)nc1N`, the Potency was 11.5 µM (active). In the case of `CC[N+](C)(CC)CCOC(=O)C(O)(c1ccccc1)C1CCCCC1` (stereo not given), the Potency is reported as “inactive”. For `OC[C@H]1O[C@@H](OCCc2ccc(O)cc2)[C@H](O)[C@@H](O)[C@@H]1O`, the Potency was “inactive”. With `c1ccc(CNCCNCc2ccccc2)cc1` the Potency was “inactive”. `C/C=C/C(=O)CC` was tested, and the activation was -3.49% [at 15 µM]. For `O=C1CCCCCCCCCCCC(=O)OCCO1`, the Potency was “inactive”. For `CCCCCCCC#N`, the Potency was “inactive”. In the case of `C=CC(=O)OCCOCCOC(=O)C=C`, the Potency is reported as “inactive”. In the case of `CCCCCCc1ccc(-c2ccc(C#N)cc2)cc1`, the Potency is reported as “inactive”. For `C=C1[C@H]2CC[C@@H]3[C@H]2C(C)(C)CCC[C@]13C`, the Potency was “inactive”. For `C=CC(=O)OCCOc1ccccc1`, the Potency was “inactive”. In the case of `O=[N+]([O-])c1ccc(NCCO)c(OCCO)c1`, the Potency is reported as “inactive”. For `COc1cc(Cl)ccc1Oc1ccc(Cl)cc1Cl`, the Potency was “inactive”. With `CCOC(=O)C1=C[C@]2(CC)CCCN3CCc4c(n1c1ccccc41)[C@@H]32` the Potency was “inactive”. `CN1CCC(=C2c3ccccc3Sc3ccccc32)CC1` was tested, and the Potency was “inactive”. In the case of `CC(CSC(=O)c1ccccc1)C(=O)N1C[C@@H](Sc2ccccc2)C[C@H]1C(=O)O` (stereo not given in full), the Potency is reported as “inactive”. With `CC(C)(CO)[N+](=O)[O-]` the Potency was “inactive”. For `CCCCC`, the Potency was “inactive”. In the case of `C[C@@H](c1ncncc1F)C(O)(Cn1cncn1)c1ccc(F)cc1F` (stereo not given in full), the Potency is reported as “inactive”. In the case of `CCCOC(C(=O)OC1CCN(C)CC1)(c1ccccc1)c1ccccc1`, the Potency is reported as “inactive”. For `Cc1cc(C(=O)O)ccc1[N+](=O)[O-]`, the Potency was “inactive”. For `CN(C)CCN(Cc1ccccc1)c1ccccn1`, the Potency was “inactive”. For `COc1cc(C(=O)OCCCN2CCCN(CCCOC(=O)c3cc(OC)c(OC)c(OC)c3)CC2)cc(OC)c1OC`, the Potency was “inactive”. For `CCC(C)O` (stereo not given), the Potency was “inactive”. `CCCCCCCCO[C@@H]1O[C@H](CO)[C@@H](O)[C@H](O)[C@H]1O` was tested, and the Potency was “inactive”. In the case of `CN1C[C@H]2c3ccccc3Oc3ccc(Cl)cc3[C@@H]2C1`, the Potency is reported as “inactive”. In the case of `CCCCC(CC)CN1C(=O)C2C3C=CC(C3)C2C1=O` (stereo not given), the Potency is reported as “inactive”. `CC(C)OC(=O)C(C)N(C(=O)c1ccccc1)c1ccc(F)c(Cl)c1` (stereo not given) was tested, and the Potency was “inactive”. For `O=[N+]([O-])c1cccc(S(=O)(=O)O)c1`, the Potency was “inactive”. In the case of `COCC(C)OC(C)=O` (stereo not given), the Potency is reported as “inactive”. For `O=C(OCCCCCCOC(=O)c1ccccc1)c1ccccc1`, the Potency was “inactive”. With `COc1ccc(S(=O)(=O)N2C(=O)[C@@](c3ccccc3OC)(N3C[C@H](O)C[C@H]3C(=O)N(C)C)c3cc(Cl)ccc32)c(OC)c1` the Potency was “inactive”. In the case of `NC(N)=NCCC[C@H](N)C(=O)O`, the Potency is reported as “inactive”. In the case of `O=C(O)c1nc(Cl)c(Cl)c(Cl)c1Cl`, the Potency is reported as “inactive”.
